The values that follow come from PMC7862700, “An all-to-all approach to the identification of sequence-specific readers for epigenetic DNA modifications on cytosine”.

Holding throughout (test): DAPPL (digital affinity profiling via proximity ligation, sequencing); 10 mM Tris-HCl pH 7.5, 50 mM NaCl, 1 mM DTT, 4% glycerol, room temperature, 30 min; GST-TFs on glutathione beads, 16-mer random dsDNA library, 0.1% formaldehyde crosslink after washing; high values mean tight binding
Holding throughout (settings): protein: recombinant; tags: N-terminal GST; dsDNA, one strand shown

One assay deals with T1, ERF (Homo sapiens, UniProt P50548 1-548).
T1 sequence: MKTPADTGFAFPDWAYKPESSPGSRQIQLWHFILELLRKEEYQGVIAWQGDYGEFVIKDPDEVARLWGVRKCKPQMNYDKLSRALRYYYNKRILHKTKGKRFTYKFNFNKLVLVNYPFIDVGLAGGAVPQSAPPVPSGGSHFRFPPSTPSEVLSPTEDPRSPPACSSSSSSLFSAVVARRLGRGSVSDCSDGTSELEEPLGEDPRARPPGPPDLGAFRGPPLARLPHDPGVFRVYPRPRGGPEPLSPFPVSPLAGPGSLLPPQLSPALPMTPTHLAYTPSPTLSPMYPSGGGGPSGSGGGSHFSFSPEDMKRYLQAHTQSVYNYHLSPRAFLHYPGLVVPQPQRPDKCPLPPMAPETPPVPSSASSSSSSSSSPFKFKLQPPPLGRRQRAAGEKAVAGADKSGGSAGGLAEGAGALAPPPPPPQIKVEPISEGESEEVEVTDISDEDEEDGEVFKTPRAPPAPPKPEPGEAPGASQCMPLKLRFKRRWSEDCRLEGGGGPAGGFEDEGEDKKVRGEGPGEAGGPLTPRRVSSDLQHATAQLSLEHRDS
Summed up: (§1)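 In yeast, human transcription factors were expressed with a GST fusion, then pulled down on glutathione beads and given DNA barcodes. Pooled with a tag-only sample, they were exposed to 200 nmole of a 16-mer random double-stranded DNA library (Tris/NaCl/DTT/glycerol buffer, room temperature, 30 min), washed, crosslinked with 0.1% formaldehyde, proximity-ligated using BsaI/T4 ligase for 1 h at 37 °C, PCR-amplified and read on an Illumina NextSeq500. Each hexamer's frequency of reads for a factor, divided by the matching frequency for the tag-only sample, gives the binding signal.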

Another assay deals with T2, ETV3L (Homo sapiens, UniProt Q6ZN32 1-361).
T2 sequence: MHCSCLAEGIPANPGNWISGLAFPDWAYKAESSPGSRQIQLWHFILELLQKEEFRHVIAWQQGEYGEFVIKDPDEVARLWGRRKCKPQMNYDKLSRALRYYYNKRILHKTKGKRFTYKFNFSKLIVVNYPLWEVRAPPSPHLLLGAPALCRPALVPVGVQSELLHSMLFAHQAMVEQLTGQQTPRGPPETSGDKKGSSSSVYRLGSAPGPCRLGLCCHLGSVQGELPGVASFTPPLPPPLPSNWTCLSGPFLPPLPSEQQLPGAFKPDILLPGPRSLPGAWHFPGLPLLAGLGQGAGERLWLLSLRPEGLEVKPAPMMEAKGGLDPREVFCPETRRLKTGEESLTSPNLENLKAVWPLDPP
Summed up:
as §1

In another assay the target is T3, ETS2 (Homo sapiens, UniProt P15036 1-469).
T3 sequence: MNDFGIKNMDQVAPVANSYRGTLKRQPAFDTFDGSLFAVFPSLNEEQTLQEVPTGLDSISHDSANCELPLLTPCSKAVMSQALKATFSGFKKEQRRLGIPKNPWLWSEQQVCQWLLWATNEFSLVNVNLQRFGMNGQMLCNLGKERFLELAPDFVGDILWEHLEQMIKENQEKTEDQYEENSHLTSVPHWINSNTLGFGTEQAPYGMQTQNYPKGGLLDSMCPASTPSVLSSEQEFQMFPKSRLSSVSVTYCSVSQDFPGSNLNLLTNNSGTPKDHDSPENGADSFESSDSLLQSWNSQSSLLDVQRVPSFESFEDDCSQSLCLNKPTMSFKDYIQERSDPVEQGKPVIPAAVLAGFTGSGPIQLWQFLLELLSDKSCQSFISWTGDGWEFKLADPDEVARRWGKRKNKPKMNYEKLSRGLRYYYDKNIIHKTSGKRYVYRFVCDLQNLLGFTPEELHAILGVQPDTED
Summed up:
as §1

A further assay has as its target T4, SPDEF (Homo sapiens, UniProt O95238 1-335).
T4 sequence: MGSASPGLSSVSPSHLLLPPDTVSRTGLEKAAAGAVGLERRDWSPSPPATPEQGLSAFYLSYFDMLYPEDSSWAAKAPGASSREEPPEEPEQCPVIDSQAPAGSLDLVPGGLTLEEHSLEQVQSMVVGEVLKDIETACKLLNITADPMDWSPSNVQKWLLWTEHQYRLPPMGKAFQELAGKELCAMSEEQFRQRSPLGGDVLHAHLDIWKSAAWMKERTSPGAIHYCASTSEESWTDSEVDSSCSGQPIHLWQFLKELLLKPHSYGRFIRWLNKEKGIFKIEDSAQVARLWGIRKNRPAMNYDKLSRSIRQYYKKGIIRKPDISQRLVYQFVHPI
A digest of the protocol:
as §1

A further assay deals with T5, ETV7 (Homo sapiens, UniProt Q9Y603 1-341).
T5 sequence: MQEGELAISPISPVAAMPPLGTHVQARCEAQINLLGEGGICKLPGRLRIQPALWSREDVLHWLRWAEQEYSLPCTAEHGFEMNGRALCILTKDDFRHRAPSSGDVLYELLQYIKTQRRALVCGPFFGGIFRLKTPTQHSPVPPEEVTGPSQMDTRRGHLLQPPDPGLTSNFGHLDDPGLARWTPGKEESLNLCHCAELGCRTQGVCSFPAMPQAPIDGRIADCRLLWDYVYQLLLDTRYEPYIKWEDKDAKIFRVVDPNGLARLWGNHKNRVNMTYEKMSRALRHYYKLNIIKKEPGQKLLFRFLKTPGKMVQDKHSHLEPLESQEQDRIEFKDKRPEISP
A digest of the protocol:
as §1

The next assay has as its target T6, ELF5 (Homo sapiens, UniProt Q9UKW6-2 1-255).
T6 sequence: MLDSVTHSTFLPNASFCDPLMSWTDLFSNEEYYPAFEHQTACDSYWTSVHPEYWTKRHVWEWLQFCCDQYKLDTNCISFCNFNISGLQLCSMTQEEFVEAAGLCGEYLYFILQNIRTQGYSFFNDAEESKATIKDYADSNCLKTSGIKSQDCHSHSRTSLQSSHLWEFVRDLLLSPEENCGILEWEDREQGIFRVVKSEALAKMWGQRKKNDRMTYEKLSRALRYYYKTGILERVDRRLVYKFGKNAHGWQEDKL
A digest of the protocol:
as §1

The next assay has as its target T7, ETV3 (Homo sapiens, UniProt P41162-2 1-143).
T7 sequence: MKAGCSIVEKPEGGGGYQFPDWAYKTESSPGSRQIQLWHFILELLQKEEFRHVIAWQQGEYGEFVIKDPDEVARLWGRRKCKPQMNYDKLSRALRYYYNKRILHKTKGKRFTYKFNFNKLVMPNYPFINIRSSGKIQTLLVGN
Summed up: as §1

In a further assay the target is ETV6 (Homo sapiens, UniProt P41212 1-452). A digest of the protocol: as §1
ETV6, sequence (P41212 whole entry): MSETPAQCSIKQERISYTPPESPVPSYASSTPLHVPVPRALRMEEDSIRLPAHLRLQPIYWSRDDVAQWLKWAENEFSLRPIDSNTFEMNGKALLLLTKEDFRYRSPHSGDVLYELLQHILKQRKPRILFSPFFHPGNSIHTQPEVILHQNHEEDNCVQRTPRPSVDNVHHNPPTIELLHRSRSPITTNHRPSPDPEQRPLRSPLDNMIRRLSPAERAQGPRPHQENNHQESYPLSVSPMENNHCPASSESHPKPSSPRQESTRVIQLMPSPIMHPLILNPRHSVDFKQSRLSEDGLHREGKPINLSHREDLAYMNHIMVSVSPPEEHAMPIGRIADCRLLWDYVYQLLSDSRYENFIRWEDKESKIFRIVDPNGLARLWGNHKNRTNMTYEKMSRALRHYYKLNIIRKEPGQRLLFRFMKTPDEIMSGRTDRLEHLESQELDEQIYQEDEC

ACTTAA: the binding signal in the assay with ERF was 1.26 fold enrichment (6-mer frequency, TF over GST control); with ETV3L, 1.16 fold enrichment (6-mer frequency, TF over GST control); with ETS2, 1.19 fold enrichment (6-mer frequency, TF over GST control); in the assay with SPDEF, 1.17 fold enrichment (6-mer frequency, TF over GST control); in the assay with ETV7, 1.27 fold enrichment (6-mer frequency, TF over GST control); with ELF5 it was 1.16 fold enrichment (6-mer frequency, TF over GST control). Further, the binding signal was 1.17 fold enrichment (6-mer frequency, TF over GST control) with ETV3 and 1.21 fold enrichment (6-mer frequency, TF over GST control) with ETV6.

On to CGCTGC, for which the binding signal is 1.28 fold enrichment (6-mer frequency, TF over GST control) with ERF; 1.17 fold enrichment (6-mer frequency, TF over GST control) in the assay with ETV3L; 1.28 fold enrichment (6-mer frequency, TF over GST control) with ETS2; 1.15 fold enrichment (6-mer frequency, TF over GST control) in the assay with SPDEF; 1.03 fold enrichment (6-mer frequency, TF over GST control) with ETV7; 1.07 fold enrichment (6-mer frequency, TF over GST control) in the assay with ELF5. The binding signal in the assay with ETV3 was 1.13 fold enrichment (6-mer frequency, TF over GST control); with ETV6, 1.18 fold enrichment (6-mer frequency, TF over GST control).

As to TAAGCC, the binding signal is 1.15 fold enrichment (6-mer frequency, TF over GST control) in the assay with ERF; 1.2 fold enrichment (6-mer frequency, TF over GST control) in the assay with ETV3L; 1.15 fold enrichment (6-mer frequency, TF over GST control) with ETS2; 1.12 fold enrichment (6-mer frequency, TF over GST control) in the assay with SPDEF; 1.1 fold enrichment (6-mer frequency, TF over GST control) with ETV7; 1.03 fold enrichment (6-mer frequency, TF over GST control) with ELF5. Also, the binding signal was 1.12 fold enrichment (6-mer frequency, TF over GST control) with ETV3 and 1.03 fold enrichment (6-mer frequency, TF over GST control) in the assay with ETV6.

For the sequence CCTCTC, the binding signal in the assay with ERF is 1.4 fold enrichment (6-mer frequency, TF over GST control); in the assay with ETV3L it was 1.41 fold enrichment (6-mer frequency, TF over GST control); with ETS2, 1.34 fold enrichment (6-mer frequency, TF over GST control); with SPDEF, 1.39 fold enrichment (6-mer frequency, TF over GST control); with ETV7, 1.44 fold enrichment (6-mer frequency, TF over GST control); with ELF5, 1.41 fold enrichment (6-mer frequency, TF over GST control). Further, the binding signal with ETV3 was 1.44 fold enrichment (6-mer frequency, TF over GST control); with ETV6 it was 1.5 fold enrichment (6-mer frequency, TF over GST control).

Take CCCCGC: the binding signal with ERF was 1.11 fold enrichment (6-mer frequency, TF over GST control); with ETV3L, 1.23 fold enrichment (6-mer frequency, TF over GST control); with ETS2, 1.14 fold enrichment (6-mer frequency, TF over GST control); in the assay with SPDEF, 1.06 fold enrichment (6-mer frequency, TF over GST control); with ETV7, 1.19 fold enrichment (6-mer frequency, TF over GST control); with ELF5, 1.07 fold enrichment (6-mer frequency, TF over GST control). The binding signal in the assay with ETV3 was 1.14 fold enrichment (6-mer frequency, TF over GST control); in the assay with ETV6 it was 1.16 fold enrichment (6-mer frequency, TF over GST control).

In the case of GTAATT, the binding signal is 1.12 fold enrichment (6-mer frequency, TF over GST control) with ERF; 1.21 fold enrichment (6-mer frequency, TF over GST control) with ETV3L; 1.28 fold enrichment (6-mer frequency, TF over GST control) with ETS2; 1.19 fold enrichment (6-mer frequency, TF over GST control) with SPDEF; 1.3 fold enrichment (6-mer frequency, TF over GST control) with ETV7; 1.28 fold enrichment (6-mer frequency, TF over GST control) in the assay with ELF5. The binding signal was 1.18 fold enrichment (6-mer frequency, TF over GST control) in the assay with ETV3 and 1.3 fold enrichment (6-mer frequency, TF over GST control) with ETV6.
